Assay outcomes (PubChem BioAssay)
The list is not random: actives were taken first. Their share in the collection is about 6.7%.
C diff growth – blocks growth of Clostridium difficile; Clostridium difficile clinical isolate growth, OD600, 24 h; active compounds read low; growth activity, negative = inhibition, % at 16 µg/mL (by protocol); actives 0.25% (n = 86,000); AID 1259249;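 active = mean growth activity at or below -80% and every replicate also at or below -80%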;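 also: 0% = DMSO wells and -100% = levofloxacin 16 µg/mL wells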
Pf Dd2 growth – P. falciparum Dd2 growth inhibition. actives 2.3% (n = 94,000). activity change, % at 10 µM. AID 1159554. SYBR Green, 72 h; active compounds read low; in the data active = activity change below about -80%
Tcruzi prolif – inhibitors of T. cruzi proliferation; T. cruzi beta-gal in NIH3T3, GalScreen luminescence, 90 h; inhibition, % at 8.34 µM; actives 5.9% (n = 77,000);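 active = mean inhibition above about 93%, with at least 55% of replicates each passing it, limit read from the data, passing the limit was not always enough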
* = called active by the depositor; / = not tested or not shown; ! = not active in a repeat.

SMILES	C diff growth	Pf Dd2 growth	Tcruzi prolif
Cc1cccc(S(=O)(=O)N2CCCCN3[C@H](CO)[C@@H](c4ccc(C#C[C@@H](C)O)cc4)[C@@H]3C2)c1	-1.7	-34.5	66.4
COc1ccc(CN(C)C[C@H]2Oc3c(NC(=O)CCCCCC(=O)Nc4ccccc4N)cccc3C(=O)N([C@H](C)CO)C[C@@H]2C)cc1	-6.6	-84.9*	/
COc1ccccc1C#Cc1ccc([C@H]2[C@@H](CO)N(C(=O)C3CCCCC3)[C@H]2C#N)cc1	-2.6	-90.9*	83.1
CC(C)CC#Cc1cnc2c(c1)C(=O)N([C@H](C)CO)C[C@H](C)[C@@H](CN(C)S(=O)(=O)c1cccs1)O2	-9.1	-60.6	72.6
C[C@H]1CN([C@@H](C)CO)C(=O)c2cc(NC(=O)CCCCCC(=O)Nc3ccccc3N)ccc2O[C@@H]1CN(C)C(=O)Nc1ccc(C(F)(F)F)cc1	7.7	0.0	/
C[C@@H]1CN([C@@H](C)CO)S(=O)(=O)c2ccc(C#Cc3ccccc3)cc2O[C@@H]1CN(C)C(=O)c1ccccn1	-2.2	-59.0	-14.5
O=S(=O)(c1ccccc1)N1C[C@@H]2[C@H](c3ccccc31)[C@H](CO)N2Cc1ccc(F)cc1	-0.9	-8.4	94.2
C[C@@H]1CN([C@@H](C)CO)C(=O)c2cc(NC(=O)Cc3ccccc3)ccc2O[C@@H]1CN(C)Cc1ccc(C(=O)Nc2ccccc2N)cc1	3.1	-85.9*	44.5
N#Cc1ccc(-c2ccc(C3[C@@H]4CN(C(=O)C5CCCC5)C[C@H]3N4)cc2)cc1 (some centres undefined)	2.5	-80.8*	/
O=C(C[C@@H]1CC[C@@H]2[C@H](COC[C@@H](O)CN2Cc2cccc(Cl)c2)O1)N1CCOCC1	/	-5.1	0.4
COCC#Cc1ccc2c(c1)O[C@H](CN(C)S(=O)(=O)c1ccc(F)cc1)[C@H](C)CN([C@H](C)CO)S2(=O)=O	-1.6	-47.7	67.9
C[C@@H]1CN([C@H](C)CO)C(=O)c2cc(NC(=O)Nc3ccc4c(c3)OCO4)ccc2O[C@@H](C)CCCCO[C@@H]1CN(C)S(=O)(=O)c1cccs1	10.1	-91.7*	63.8
C[C@@H]1CCCCO[C@@H](CN(C)Cc2ccc(Cl)c(Cl)c2)[C@@H](C)CN([C@H](C)CO)C(=O)c2cc(NS(=O)(=O)c3cn(C)cn3)ccc2O1	9.4	-3.6	51.3
CNC[C@@H]1OCCCC[C@@H](C)Oc2ccc(NC(=O)NC3CCCCC3)cc2C(=O)N([C@H](C)CO)C[C@H]1C	-0.6	/	8.6
C[C@@H]1CN([C@H](C)CO)C(=O)c2cccc(NC(=O)CCCCCC(=O)Nc3ccccc3N)c2O[C@@H]1CN(C)Cc1ccncc1	2.7	30.9	/
N#Cc1cccc(-c2ccc(C3[C@@H]4CN(C(=O)C5CC5)C[C@H]3N4)cc2)c1 (some centres undefined)	-5.3	-90.2*!	/
C[C@@H]1CN([C@H](C)CO)C(=O)c2cccc(NC(=O)c3ccc(-c4nccs4)cc3)c2O[C@H]1CN(C)Cc1ccc(-c2ccccc2)cc1	-7.6	-81.6*	85.1
C[C@@H]1CN([C@@H](C)CO)C(=O)c2c(c3ccccc3n2C)-c2ccccc2CO[C@@H]1CN(C)Cc1ccc(O)cc1	-7.0	-41.7	/
C[C@@H]1CN([C@@H](C)CO)C(=O)c2cc(NC(=O)Cc3ccccc3)ccc2O[C@H]1CN(C)Cc1ccc(-c2ccccc2)cc1	-4.2	4.0	-11.2
CC(C)NC(=O)N1CC(=O)N2[C@H](CO)[C@@H](c3ccc(/C=C/c4ccccc4)cc3)[C@@H]2C1	-5.1	-61.8	/
O=C(Nc1cccc(Cl)c1)N1[C@@H]2CNC[C@H]1C2c1ccc(/C=C/c2ccccc2)cc1 (some centres undefined)	-94.7*!	-67.6	/
C[C@@H]1CN([C@@H](C)CO)C(=O)Cc2cc(NS(=O)(=O)c3ccc(Cl)cc3)ccc2O[C@H]1CN(C)S(=O)(=O)c1ccc(Cl)cc1	16.8	-85.4*	-53.0
COc1ccc(NC(=O)N(C)C[C@H]2Oc3c(NC(=O)CCCCCC(=O)Nc4ccccc4N)cccc3C(=O)N([C@@H](C)CO)C[C@H]2C)cc1	5.0	-88.6*	/
CNC(=O)C[C@@H]1CC[C@@H]2[C@H](COC[C@@H](O)CN2Cc2ccc(C(F)(F)F)cc2)O1	0.7	-6.6	/
C[C@@H]1CN([C@H](C)CO)C(=O)c2cccc(NC(=O)C3CCCCC3)c2O[C@@H]1CN(C)S(=O)(=O)c1ccc(F)cc1	-3.2	-16.0	34.2
SMILES	C diff growth	Pf Dd2 growth	Tcruzi prolif
C[C@@H]1CN([C@H](C)CO)C(=O)Cc2cc(NC(=O)Nc3ccc4c(c3)OCO4)ccc2O[C@@H]1CN(C)S(=O)(=O)c1cn(C)cn1	-4.9	7.8	8.3
C[C@@H]1CN([C@H](C)CO)C(=O)c2c(c3ccccc3n2C)-c2ccccc2CO[C@H]1CN(C)Cc1ccc(Oc2ccccc2)cc1	20.6	-86.9*	/
COc1ccc(S(=O)(=O)Nc2ccc3c(c2)C(=O)N([C@H](C)CO)C[C@@H](C)[C@@H](CN(C)C(=O)NC2CCCCC2)OCCCC[C@@H](C)O3)cc1	3.7	-86.4*	76.2
CN1C(=O)c2cc(NC(=O)C3CC3)ccc2OC[C@@H]2O[C@@H](CC(=O)NCc3cccc(F)c3)CC[C@@H]21	-1.7	-2.5	18.4
CN1c2ccc(-c3cccc(F)c3)cc2[C@@H]2[C@@H](CCN2C(=O)Cc2cccnc2)[C@@H]1CO	1.6	8.0	73.1
C[C@@H]1CCCCO[C@@H](CN(C)Cc2ccc(Cl)c(Cl)c2)[C@@H](C)CN([C@@H](C)CO)C(=O)c2cc(NC(=O)CCC(F)(F)F)ccc2O1	18.3	-60.0	85.2
C[C@@H](NC(=O)[C@H]1N[C@H]2c3ccc(-c4cncnc4)c(=O)n3C[C@H]2[C@@H]1CO)c1ccccc1	4.1	6.7	8.4
COc1cccc(CNC(=O)c2cc3c(c(-c4cccc(-c5cccc(C#N)c5)c4)n2)[C@H](CCO)N([S@@](=O)C(C)(C)C)C3)c1	/	-55.2	73.8
O=C(c1cnccn1)N1CC(=O)N2[C@@H](CO)[C@H](c3ccc(-c4ccccc4)cc3)[C@@H]2C1	-1.3	-2.2	/
COc1ccc(S(=O)(=O)N(C)C[C@@H]2Oc3ccc(NC(=O)Nc4ccc(C(F)(F)F)cc4)cc3C(=O)N([C@H](C)CO)C[C@H]2C)cc1	-8.9	-13.9	41.3
COc1ccc(NC(=O)N(C)C[C@@H]2Oc3c(NC(=O)Nc4ccccc4)cccc3C(=O)N([C@H](C)CO)C[C@@H]2C)cc1	5.8	-16.8	8.1
Cc1ccc(S(=O)(=O)N(C)C[C@H]2Oc3cc(C4=CCCC4)ccc3S(=O)(=O)N([C@@H](C)CO)C[C@H]2C)cc1	2.6	-23.1	/
CNC[C@@H]1Oc2cc(-c3cccc(C(=O)N(C)C)c3)ccc2S(=O)(=O)N([C@H](C)CO)C[C@H]1C	-2.1	-27.7	/
C[C@H]1CN([C@@H](C)CO)C(=O)c2cccc(NC(=O)CCCCCC(=O)Nc3ccccc3N)c2O[C@H]1CN(C)Cc1ccc(Oc2ccccc2)cc1	10.4	-89.5*	/
CCCNC(=O)[C@@H]1[C@@H](CO)[C@@H]2Cn3c(ccc(-c4ccc(F)cc4)c3=O)[C@@H]2N1CCC	1.1	/	21.4
COc1ccc(NC(=O)N(C)C[C@@H]2OCCCC[C@@H](C)Oc3ccc(NC(=O)Nc4ccc5c(c4)OCO5)cc3C(=O)N([C@H](C)CO)C[C@H]2C)cc1	1.5	-25.8	75.5
COc1cc(CN2[C@@H]3CNC[C@H]2C3c2ccc(/C=C/c3ccccc3)cc2)cc(OC)c1 (some centres undefined)	-93.0*!	-32.7	/
